Bioassay records (PubChem)
AmpC inh no detg: qHTS Inhibitors of AmpC Beta-Lactamase (assay without detergent); P00811; AmpC nitrocefin hydrolysis, absorbance 480 nm, 0.0001% Triton; Potency, µM (titrated, usually from 57.1 µM), for inactives: at the highest dose activity change, negative = inhibition, hits mostly inhibitors; hit rate 0.52% among 330,000;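 further: plate controls were no compound for no effect and no enzyme for full effect; nearly all actives have a fitted effect of over 20% in size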
Target sequence (P00811 whole entry, looked up): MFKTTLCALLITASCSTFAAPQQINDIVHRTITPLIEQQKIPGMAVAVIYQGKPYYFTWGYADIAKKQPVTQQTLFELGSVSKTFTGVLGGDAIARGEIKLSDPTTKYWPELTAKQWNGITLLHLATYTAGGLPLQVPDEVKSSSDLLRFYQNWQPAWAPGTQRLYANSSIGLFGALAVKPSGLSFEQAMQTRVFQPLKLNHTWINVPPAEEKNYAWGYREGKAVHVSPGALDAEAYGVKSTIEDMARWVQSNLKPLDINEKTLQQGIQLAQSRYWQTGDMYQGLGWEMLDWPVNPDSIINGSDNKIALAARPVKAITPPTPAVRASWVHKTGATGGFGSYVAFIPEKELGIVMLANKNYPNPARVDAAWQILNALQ
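AmpC (5.3 nM in the dispensed reagent) in 20 mM phosphate pH 7.0 with 0.01% (detergent screen) or 0.0001% Triton X-100 was preincubated with compounds for 15 min at room temperature. Nitrocefin was then added from an 800 uM solution, and hydrolysis was followed at 480 nm.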
NS1 inh: qHTS Assay for Inhibitors of Influenza NS1 Protein Function; Potency, µM (top dose mostly 46.1 µM), inactives show at the top dose activity, positive = more growth; hit rate 0.4% among 270,000; AID 2326, 2010; calls by dose curve; further: actives are rising curves; nearly all actives have a fitted effect of over 50% in size
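S. cerevisiae expressing influenza A NS1, grown in glucose, washed, then diluted 1:100 into pH 6.0 -URA galactose medium with 23 nl compound. Growth recovery read as OD600; NS1-free strain serves as control.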
AMA1 RON2 block: qHTS for Inhibitors of AMA1-RON; Towards Development of Antimalarial Drug Lead: Primary Screen; Potency, µM (highest dose often 58.2 µM), for inactives: at the top dose activity change, negative = inhibition, usual class: inhibitors; hit rate 0.2% among 360,000; AlphaScreen AMA1-biotinylated RON2 peptide binding; AID 720542, 2013; Plasmodium falciparum AMA1 (3D7) - RON2 peptide interaction;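 further: 0% = vehicle wells and -100% = peptide control; nearly all actives have a fitted effect of over 45% in size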
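AMA1 (3D7) with his tag at 25 nM final met compounds first, then biotinylated RON2 peptide at 25 nM; detection used donor plus acceptor beads, 10 µg/mL apiece, read by AlphaScreen after 30 min at room temperature.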
AmpC inh detg: qHTS Inhibitors of AmpC Beta-Lactamase (assay with detergent) | P00811 | AmpC hydrolysis of nitrocefin, absorbance 480 nm, 0.01% Triton | Potency, µM (doses to about 114 µM), for inactives: at the highest dose activity change, negative = inhibition, usual class: inhibitors | hit rate 0.041% among 370,000;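 further: 0% = no-compound wells and -100% = no-enzyme wells; nearly all actives have a fitted effect of over 25% in size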
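AmpC (5.3 nM in the dispensed reagent) in 20 mM phosphate pH 7.0 with 0.01% (detergent screen) or 0.0001% Triton X-100 was preincubated with compounds for 15 min at room temperature. Nitrocefin was then added from an 800 uM solution, and hydrolysis was followed at 480 nm.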
Active calls of the source: *; ? = inconclusive; nt = not tested or not shown; [ ] = dose if it differs, or a comment. An excerpt weighted towards active compounds, which were near 0.86% of everything screened. Unless noted, the call rests on the fitted dose curve; in most records, active means well fitted curve in the direction sought with a large enough effect; inconclusive means small, poorly fitted or top-dose-only effect, or another doubt; inactive means no such curve, though single readings can be large; an effect the other way counts as inactive or inconclusive. Potency means the concentration at half of the fitted maximal effect.

SMILES	AmpC inh no detg	NS1 inh	AMA1 RON2 block	AmpC inh detg
O=C(NC1CCCC1)c1cnn(-c2ccc(F)cc2F)c1C1CCNCC1	nt	nt	nt	9%
CN1C(=O)c2ccc(NC(=O)CSc3ccccc3)cc2C1=O	-24%	-17%	3%	-6%
CCC(SC1=N/C(=C/c2ccccc2OC)C(=O)N1c1ccccc1)C(=O)Nc1cc(C)on1 (stereo not given)	-16%	1%	-4%	6%
O=C(CSc1ccc(Br)c2cccc(Cl)c12)Nc1ccc(S(=O)(=O)Nc2nccs2)cc1	2.5µM*	10%	26%	2%
CCCc1cc(=O)[nH]c(SCc2cc(=O)oc3cc(C)c(C(C)C)cc23)n1	-22%	11%	-2%	-14%
O=C(O)CNC(=O)CC1S/C(=N/N=C2\CSC(=O)N2)NC1=O (stereo not given)	-18%	2%	40µM*	4%
CCN(CC)c1ccc(Nc2nc(N3CCOCC3)c3ccccc3n2)cc1	-10%	-7%	24µM*	0%
Cc1cccc(C)c1Nc1nnc(SCC(=O)c2ccc3c(c2)NC(=O)CO3)s1	25µM*	?	11%	-4%
Nc1[nH]c(C(=O)c2ccccc2)c(-c2cccc3ccccc23)c1C(=O)NCc1ccccc1	nt	nt	25%	nt
CCOc1ccc2c(c1)-c1c(ssc1=S)C(C)(C)N2C	-31%	-15%	10µM*	-1%
CSc1ncccc1C(=O)OCC(=O)N(C)Cc1ccc(C)cc1	nt	nt	11%	nt
COC(=O)C1(C(=O)OC)NOC2C(=O)N(c3ccc(Cl)cc3Cl)C(=O)C21 (stereo not given)	4.5µM*	23%	15%	5%
COc1ccc(NC(=O)c2cc(S(=O)(=O)Nc3ccc(OC)cc3)cs2)cc1	11µM*	-8%	-5%	-5%
O=C(Cc1csc(NC(=O)c2ccccc2)n1)NO	-9%	nt	104%	?
COc1ccccc1/C=C/C=N/N1CCN(Cc2ccc(Cl)cc2)CC1	145%	-48%	?	0%
O=C1CC(NS(=O)(=O)c2cccs2)CN1c1ccc(F)cc1 (stereo not given)	32µM*	nt	6%	?
CC(=O)Nc1ccc(/C(C)=N/Nc2nc(N3CCOCC3)nc(N3CCOCC3)n2)cc1	-4%	nt	8%	9%
NC(=O)c1ccc(NC(=O)COC(=O)c2c3c(nc4ccccc24)/C(=C\c2cccs2)CCC3)cc1	3.2µM*	12%	-3%	-3%
O=C(Cc1ccc(S(=O)(=O)N2CCCC2)s1)Nc1nc2c(s1)CCCC2	14µM*	-9%	5%	?
COc1ccc(CN2CCN(Cc3ccco3)CC2)cc1OC	-9%	-4%	18µM*	-15%
O=C(Cn1cnc([N+](=O)[O-])n1)NCCO	-15%	2%	16%	5%
CCOc1ccc(-c2cc3c(=O)n(Cc4nc(-c5ccc(OCC)c(OC)c5)oc4C)ccn3n2)cc1Cl	nt	nt	nt	2%
Cc1ccc(NC(=O)CN2C(=O)C(=O)N(C3CCCC3)C2=O)c(Cl)c1	-6%	nt	13%	-14%
O=C(NCc1ccc(Cl)cc1)c1ccc(-c2ccc(F)c(F)c2)c2ccoc12	nt	nt	15%	nt
O=C(CCCCCNC(=S)Nc1ccc(Cl)cc1)C[N+](=O)[O-]	20µM*	-1%	33%	0%
SMILES	AmpC inh no detg	NS1 inh	AMA1 RON2 block	AmpC inh detg
Cc1ccccc1NC(=O)CN1C(=O)S/C(=C\c2ccc(-c3cc(C(=O)O)ccc3C)o2)C1=O	-22%	4%	-26%	56µM*
CC(=O)C1=C(C)OC(N)=C(C#N)C1c1cc2cc(C)c(C)cc2nc1Cl (stereo not given)	0.32µM*	-7%	0%	1%
N#CC1=C(N)Nc2nc3ccccc3n2C1c1ccc(Cl)cc1 (stereo not given)	13µM*	1%	9%	?
COc1cc(-c2coc3c(C(=O)NCc4ccc(N(C)C)cc4)cccc23)ccc1O	nt	nt	32µM*	nt
Cc1ccc(NC(=O)C(OC(=O)c2ccc(F)cc2)c2ccccc2)cc1Cl (stereo not given)	-20%	1%	-8%[11.6 µM]	-1%
O=C(CC1SC(=O)N(c2ccccc2)C1=O)Nc1ccc(Br)cc1 (stereo not given)	8.9µM*	6%	77%	-6%
COc1ccc(Nc2c([N+](=O)[O-])ccc3c2=NC2(CCCCC2)N=3)cc1	-4%	nt	8.9µM*	-4%
CN(C)c1ccc(N=Nc2ccccc2C(=O)OCC(=O)NC2CCCC2)cc1	34%	-12%	7.9µM*	-4%
COc1ccc(S(=O)(=O)N(C)C)cc1NC(=O)Cc1c[nH]c2ccccc12	22µM*	nt	14%	-12%
CCN(CC)C(=O)C1=C(C)Nc2nc3ccccc3n2C1c1ccc(Cl)cc1 (stereo not given)	nt	nt	nt	18%
CCN(C(=O)c1cccn(Cc2cccc(Cl)c2)c1=O)c1ccccc1	nt	nt	nt	5%
COc1ccc2[nH]c(C(=O)O)c(CCNC(=O)/C=C/c3ccc(O)c(OC)c3)c2c1	-27%	3%	-2%	-5%
CCc1nnc(NC(=O)COc2ccc(N(C)S(=O)(=O)c3ccc(C)cc3)cc2)s1	-16%	nt	10%	-4%
COc1ccc2nc3cc(Cl)ccc3c(Nc3cc(C(C)C)c(O)cc3C)c2c1	-20%	-43%	16µM*	-6%
CN1/C(=C\C=C2/SC(=S)N(CC(=O)O)C2=O)C(C)(C)c2ccccc21	-22%	9%	20µM*	4%
Cc1c(C(=O)NC(=S)Nc2ccc(NC(=O)c3cccs3)cc2)oc2ccccc12	18µM*	-31%	0%	?
N#CC1=C(N)Oc2cc(N)ccc2C1c1ccc(Cl)cc1 (stereo not given)	11µM*	20%	-6%	-2%
Cc1ccccc1C(=O)NC(NC(=S)Nc1ccc(S(N)(=O)=O)cc1)C(Cl)(Cl)Cl (stereo not given)	20µM*	13%	0%	-14%
CC1NC2(C(=O)N(Cc3ccccc3)c3ccccc32)C2C(=O)N(c3ccccc3)C(=O)C12 (stereo not given)	11µM*	-58%	-4%	?
O=C1NC[C@H](Cc2ccccc2)N(C[C@@H]2CCCN2C[C@H](Cc2ccc(O)cc2)N2C[C@H](Cc3ccc(O)cc3)N(CCc3ccccc3)C(=O)C2=O)C1=O	nt	nt	-7%	nt
O=S(=O)(c1ccc(NC(=S)N/N=C/c2ccc(O)c(O)c2)cc1)N1CCOCC1	16µM*	3%	33%	-4%
CCn1c(=O)c2sccc2n2c(CCCC(=O)NCc3cccnc3)nnc12	-3%	7%	8%	0%
COc1ccc(/C=N/NC(=O)c2nc(-c3ccccc3)cc(-c3ccccc3)n2)cc1OC	39%	15%	-6%	?
CCCn1nc(C(=O)OCC(=O)Nc2ccc(C)cc2)c2ccccc2c1=O	-5%	nt	-4%	nt
COc1cccc(C(=O)N2CCC2(C)C(=O)O)c1 (stereo not given)	nt	nt	-9%	nt
COc1ccc(OCC(=O)NNc2nc3ccccc3s2)cc1	10µM*	-2%	35%	-6%
NNC(=O)CN1C(c2cccc(Cl)c2)=Nc2ccc(Br)cc2C1c1ccccc1 (stereo not given)	-21%	25%	28%	-7%
COc1ccc(-c2cn(-c3ccc(C)cc3)c(S(=O)(=O)CC(=O)Nc3ccc(F)cc3)n2)cc1	nt	nt	nt	-4%
